Drawing on PubChem BioAssay (NCI), this text covers growth inhibition for 9 molecules.

Assay [1] is described as follows: NCI Yeast Anticancer Drug Screen. Data for the rad50 strain (AID 155).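 Note: 0% = growth of vehicle-only cultures of the same strain.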 The following applies: S. cerevisiae rad50 strain growth inhibition, hits give high values. In outline:
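Readout: growth inhibition relative to vehicle-treated cultures. Compound exposure was carried out in a genetically defined yeast strain deficient in DNA damage repair.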

The nature of assay [2]: NCI Yeast Anticancer Drug Screen. Data for the mec2-1 strain (AID 157). The following applies: S. cerevisiae mec2-1 strain, hits give high values. An outline of the steps:
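Test agents were screened against the mec2-1 yeast strain, with defined DNA repair or cell cycle alteration. Growth was scored as inhibition against vehicle-only controls.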

Assay [3] can be described thus: NCI Yeast Anticancer Drug Screen. Data for the sgs1 mgt1 strain (AID 161).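 Note: 0% = growth of cultures given vehicle only.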 The following applies: S. cerevisiae sgs1 mgt1 strain, hits give high values. In outline:
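Genetically altered yeast, compound exposure, growth inhibition relative to vehicle.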

Assay [4] can be described thus: NCI Yeast Anticancer Drug Screen. Data for the cln2 rad14 strain (AID 165).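 Note: 0% = growth equal to vehicle treated cultures.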 The following applies: S. cerevisiae cln2 rad14 strain, hits give high values. An outline of the steps:
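Growth of compound-exposed yeast (cln2 rad14 genotype) measured and expressed as inhibition relative to vehicle.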

The nature of assay [5]: NCI Yeast Anticancer Drug Screen. Data for the bub3 strain (AID 167). The following applies: S. cerevisiae bub3 mutant strain, hits give high values. In outline:
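Readout: yeast growth inhibition, expressed relative to vehicle-only wells. The test organism is a mutant strain from a panel with lesions in DNA repair or checkpoint genes.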

Assay [6] is described as follows: NCI Yeast Anticancer Drug Screen. Data for the mlh1 rad18 strain (AID 175). The following applies: S. cerevisiae mlh1 rad18 strain growth inhibition, hits give high values. An outline of the steps:
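In this whole-cell yeast screen, a strain with altered DNA damage repair is challenged with compound, and its growth is measured against matched vehicle-treated controls.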

[7] abbreviates: at 5.0 µM (retest, dose inferred, filed as 0.5).
Setting [8] is: at 50.0 µM (retest, dose inferred, filed as 5.0).

Structures are written as SMILES. Compounds without any hit were thinned out: in the full panel of roughly 79,000, 15% have a hit. A number with no mark means an inactive call. The source made the active and inactive calls. Cut-off read from the data, not from the text of the source: active = growth inhibition above about 70%; inactive = the rest.

`O=c1[nH]c2cc(Cl)ccc2nc1/C=C(\O)c1ccccn1`: the growth inhibition in assay [1] (setting [7]) was 20%; in assay [1] (setting [8]), 79% (active); in assay [1] (at 50.0 µM), 60%; in assay [2] (setting [7]), 7%; in assay [2] (setting [8]) it was 49%; in assay [2] (at 50.0 µM) it was 37.8%. Further, the growth inhibition in assay [3] (setting [7]) was 8%; in assay [3] (setting [8]), 71% (active); in assay [3] (at 50.0 µM), 74.8% (active); in assay [4] (setting [7]) it was 8%; in assay [4] (setting [8]) it was 64%; in assay [4] (at 50.0 µM), 34.1%. Moreover, the growth inhibition in assay [5] (setting [7]) is 21%; in assay [5] (setting [8]) it was 27%; in assay [5] (at 50.0 µM) it was 44.5%; in assay [6] (setting [7]) it was -1%; in assay [6] (setting [8]), 82% (active); in assay [6] (at 50.0 µM) it was 88% (active).
Take `Oc1ccccc1C1CCCCC1`: the growth inhibition in assay [1] (setting [7]) was 1%; in assay [1] (setting [8]) it was 38%; in assay [1] (at 50.0 µM), 88.5% (active); in assay [2] (setting [7]), 3%; in assay [2] (setting [8]), 17%; in assay [2] (at 50.0 µM), 84.3% (active). The growth inhibition in assay [3] (setting [7]) is 0%; in assay [3] (setting [8]), 47%; in assay [3] (at 50.0 µM), 96.1% (active); in assay [4] (setting [7]) it was 4%; in assay [4] (setting [8]), -10%; in assay [4] (at 50.0 µM), 46.6%. For the same molecule, the growth inhibition in assay [5] (setting [7]) is -9%; in assay [5] (setting [8]), 6%; in assay [5] (at 50.0 µM), 73.2% (active); in assay [6] (setting [7]), 4%; in assay [6] (setting [8]) it was 46%; in assay [6] (at 50.0 µM), 93.2% (active).
With `CC(O[Si](C)(C)C(C)(C)C)C(=O)Sc1ccccn1` (configuration not stated), the growth inhibition in assay [1] (setting [7]) is -1%; in assay [1] (setting [8]), 66%; in assay [1] (at 50.0 µM), 95.3% (active); in assay [2] (setting [7]), -9%; in assay [2] (setting [8]), 97% (active); in assay [2] (at 50.0 µM) it was 97.2% (active). Besides, the growth inhibition is -6% in assay [3] (setting [7]); 54% in assay [3] (setting [8]); 95.5% (active) in assay [3] (at 50.0 µM); -10% in assay [4] (setting [7]); 84% (active) in assay [4] (setting [8]); 85.9% (active) in assay [4] (at 50.0 µM). The growth inhibition in assay [5] (setting [7]) was -6%; in assay [5] (setting [8]) it was 99% (active); in assay [5] (at 50.0 µM) it was 93.9% (active); in assay [6] (setting [7]), -9%; in assay [6] (setting [8]), 48%; in assay [6] (at 50.0 µM), 94.7% (active).
Take `O=c1[nH]c2c([N+](=O)[O-])cc(Cl)cc2nc1/C=C(\O)c1ccco1`: the growth inhibition in assay [1] (setting [7]) is 17%; in assay [1] (setting [8]), 74% (active); in assay [1] (at 50.0 µM), 72.7% (active); in assay [2] (setting [7]), -5%; in assay [2] (setting [8]), 44%; in assay [2] (at 50.0 µM), 56.1%. The growth inhibition in assay [3] (setting [7]) was 1%; in assay [3] (setting [8]) it was 54%; in assay [3] (at 50.0 µM), 84.2% (active); in assay [4] (setting [7]), -1%; in assay [4] (setting [8]), 62%; in assay [4] (at 50.0 µM), 59%. Besides, the growth inhibition was 4% in assay [5] (setting [7]); 66% in assay [5] (setting [8]); 32.6% in assay [5] (at 50.0 µM); -4% in assay [6] (setting [7]); 70% (active) in assay [6] (setting [8]); 80% (active) in assay [6] (at 50.0 µM).
On to `O=C(Nc1ccc(Br)cc1)Oc1ccccc1C(=O)Nc1ccccc1`, for which the growth inhibition in assay [1] (setting [7]) was 6%; in assay [1] (setting [8]) it was 95% (active); in assay [1] (at 50.0 µM), 79.1% (active); in assay [2] (setting [7]) it was 1%; in assay [2] (setting [8]), 96% (active); in assay [2] (at 50.0 µM), 70.3% (active). The growth inhibition is 0% in assay [3] (setting [7]); 98% (active) in assay [3] (setting [8]); 91% (active) in assay [3] (at 50.0 µM); 2% in assay [4] (setting [7]); 94% (active) in assay [4] (setting [8]); 54.2% in assay [4] (at 50.0 µM). The growth inhibition in assay [5] (setting [7]) was 5%; in assay [5] (setting [8]), 98% (active); in assay [5] (at 50.0 µM), 89.9% (active); in assay [6] (setting [7]) it was 4%; in assay [6] (setting [8]) it was 96% (active); in assay [6] (at 50.0 µM), 97.8% (active).
With `CC(C)c1cc(C(=O)[O-])c(O)c(C(C)C)c1.CC(C)c1cc(C(=O)[O-])c(O)c(C(C)C)c1.CC(C)c1cc(C(=O)[O-])c(O)c(C(C)C)c1.CC(C)c1cc(C(=O)[O-])c(O)c(C(C)C)c1.CC(C)c1cc(C(=O)[O-])c(O)c(C(C)C)c1.CC(C)c1cc(C(=O)[O-])c(O)c(C(C)C)c1.[Cu+2].[Mn+2].[Mn+2]`, the growth inhibition in assay [1] (setting [7]) was 40%; in assay [1] (setting [8]), 63%; in assay [1] (at 50.0 µM) it was 43.5%; in assay [2] (setting [7]), 38%; in assay [2] (setting [8]), 57%; in assay [2] (at 50.0 µM) it was 50.5%. Also, the growth inhibition in assay [3] (setting [7]) is 31%; in assay [3] (setting [8]) it was 70% (active); in assay [3] (at 50.0 µM) it was 44.5%; in assay [4] (setting [7]) it was 34%; in assay [4] (setting [8]), 53%; in assay [4] (at 50.0 µM) it was 50.7%. Besides, the growth inhibition was 37% in assay [5] (setting [7]); 66% in assay [5] (setting [8]); 55% in assay [5] (at 50.0 µM); 39% in assay [6] (setting [7]); 66% in assay [6] (setting [8]); 82.1% (active) in assay [6] (at 50.0 µM).
On to `CCCCCCCCCCCCCCCc1nc(SCC(=O)O)n[nH]1`, for which the growth inhibition was 2% in assay [1] (setting [7]); 58% in assay [1] (setting [8]); 54.8% in assay [1] (at 50.0 µM); 0% in assay [2] (setting [7]); 52% in assay [2] (setting [8]); 55.9% in assay [2] (at 50.0 µM). In addition, the growth inhibition was 18% in assay [3] (setting [7]); 54% in assay [3] (setting [8]); 74.2% (active) in assay [3] (at 50.0 µM); 3% in assay [4] (setting [7]); 40% in assay [4] (setting [8]); 80.5% (active) in assay [4] (at 50.0 µM). For the same molecule, the growth inhibition in assay [5] (setting [7]) is -1%; in assay [5] (setting [8]), 67%; in assay [5] (at 50.0 µM), 37.1%; in assay [6] (setting [7]) it was 9%; in assay [6] (setting [8]), 71% (active); in assay [6] (at 50.0 µM) it was 89.5% (active).
For the molecule `CCN(CC)CCC(=O)OC1C(C)=CC(C)C(=O)CC(C(C)CC2CCC(O)C(OC)C2)OC(=O)C2CCCCN2C(=O)C(=O)[C@@]2(O)OC(CCC2C)CC(OC)\C(C)=C/C=C/C=C/C(C)CC(C)C(=O)C1OC` (some centres not stated), the growth inhibition was 40% in assay [1] (setting [7]); 97% (active) in assay [1] (setting [8]); 90.9% (active) in assay [1] (at 50.0 µM); 26% in assay [2] (setting [7]); 98% (active) in assay [2] (setting [8]); 93% (active) in assay [2] (at 50.0 µM). Besides, the growth inhibition in assay [3] (setting [7]) was 96% (active); in assay [3] (setting [8]), 96% (active); in assay [3] (at 50.0 µM) it was 93.4% (active); in assay [4] (setting [7]), 94% (active); in assay [4] (setting [8]), 95% (active); in assay [4] (at 50.0 µM), 87.7% (active). Also, the growth inhibition in assay [5] (setting [7]) was 53%; in assay [5] (setting [8]), 98% (active); in assay [5] (at 50.0 µM), 92.8% (active); in assay [6] (setting [7]) it was 97% (active); in assay [6] (setting [8]) it was 97% (active); in assay [6] (at 50.0 µM), 92.2% (active).
`N#C/C(=C\C(Cl)=C/c1ccccc1)C(N)=S`: the growth inhibition was 68% in assay [1] (setting [7]); 97% (active) in assay [1] (setting [8]); 50.1% in assay [1] (at 50.0 µM); 45% in assay [2] (setting [7]); 99% (active) in assay [2] (setting [8]); 40.5% in assay [2] (at 50.0 µM). Also, the growth inhibition is 91% (active) in assay [3] (setting [7]); 98% (active) in assay [3] (setting [8]); 43.2% in assay [3] (at 50.0 µM); 16% in assay [4] (setting [7]); 95% (active) in assay [4] (setting [8]); 98% (active) in assay [4] (at 50.0 µM). Moreover, the growth inhibition in assay [5] (setting [7]) was 79% (active); in assay [5] (setting [8]) it was 98% (active); in assay [5] (at 50.0 µM) it was 99% (active); in assay [6] (setting [7]), 86% (active); in assay [6] (setting [8]), 98% (active); in assay [6] (at 50.0 µM), 40.4%.
